Measured values as given in PubChem BioAssay (NCI).
About 83,000 compounds went through this panel and 20% of them were active in at least one assay; those are over-represented in the sample as a whole.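 Assay: single dose, 48 h. Readout: percent growth (0 = no net growth; negative = cell death). Active: <10.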 Unmarked numbers belong to inactive results. Calls of active or inactive are those of the source.

System: SK-MEL-28 melanoma
Experiment: NCI-60 one-dose screen, 48 h (100 = growth as untreated, 0 = no growth, -100 = all killed)
Details: 10 µM unless noted
Method: Growth inhibition of the SK-MEL-28 human tumor cell line is measured as a screen for anti-cancer activity. Cells are grown in 96 well plates and exposed to the test compound for 48 hours. Compounds are tested at a single concentration, which is 10^-5 M for most compounds. The reported endpoint is percent growth (GI% or GIPRCNT), where numbers from 0 - 100% represent growth inhibition, and numbers from -100% - 0 represent cell death. For example, a value of 40 represents 60% growth inhibition. A value of 0 means no net growth occurred over the course of the experiment. A value of -40 indicates 40% of cells at the beginning of the experiment died by the end of the experiment. A value of -100 means all cells are dead at the end of the experiment.
NCI-60 Human Tumor Cell Lines Screen was performed using the standard one-dose NCI protocol, which is described in more detail at https://dtp.cancer.gov/discovery_development/nci-60/default.htm.
Compounds with GIPRCNT values below 10 were considered active. Activity score was based on GIPRCNT using the following formula: […]
Score is 0 for GIPRCNT values of 100 or above, 50 for GIPRCNT values of 0, and 100 for GIPRCNT values of -100.

Structure (SMILES) | growth
CN1CCN(CCCNc2nccc(-c3c(-c4ccc(F)c(O)c4)nc4sccn34)n2)S1(=O)=O | 12.8%
O=S(=O)(c1cccc(NC2=Nc3cccc4cccc2c34)c1)N1CCCC1 | 81.4%
COc1ccc(C(=O)c2cc3c(N)c(C(=O)Nc4ccc(Br)cc4)sc3nc2C)cc1 | 86.4%
CCCCCCCCOc1ccc(/C=N/Nc2cc(C)nc3ccc(Cl)cc23)cc1 | 64.3%
Cc1ccc(-c2c(Br)c(OC(=O)CO[C@@H]3C[C@H](C)CC[C@H]3C(C)C)c(-c3ccc(C)cc3C)c(Br)c2OC(=O)CO[C@H]2C[C@@H](C)CC[C@@H]2C(C)C)c(C)c1 | 108%
CC(=O)[C@@H]1CC[C@]2(C(N)=O)CC[C@]3(C)[C@H](CC[C@@H]4[C@@]5(C)CCC(=O)C(C)(C)[C@@H]5CC[C@]43C)[C@@H]12 | 100%
C=C1C(=O)O[C@H]2[C@H]1CC/C(COC(=O)NCCc1c[nH]c3ccc(Cl)cc13)=C\CC[C@@]1(C)O[C@@H]21 | -71.9% (active)
O=C1OC(=O)C2C1CC=CC2c1ccccc1 (stereo not given) | 91.8%
O=C1Nc2c(ccc(Cl)c2Cl)/C1=C/c1ccc(F)cc1 | 115%
C=C(C)[C@@H]1CC[C@]2(C(=O)NCC(=O)OC)CC[C@]3(C)[C@H](CC[C@@H]4[C@@]5(C)Cc6c([nH]c7ccccc67)C(C)(C)[C@@H]5CC[C@]43C)[C@@H]12 | 95%
O=C(Nc1cccc(Cl)c1)c1cc(Cl)ccc1O | 10.1%
CN1CCCC1=Nc1ccccc1 | 96.6%
O=S(=O)(NCCNc1nccc(-c2c(-c3ccc(F)c(O)c3)nc3sccn23)n1)c1ccccc1 | 16.8%
COc1cc(/C=C/C(=O)c2c(C)oc3nc[nH]c(=O)c23)ccc1O | 101%
O=S(=O)(NCCNc1nccc(-c2c(-c3ccc(F)c(O)c3)nc3occn23)n1)c1ccccc1 | 27.3%
COc1ccc(-c2c(-c3ccccc3)noc2N)cc1OC | 112%
COc1ccc(-c2nc(SCC(C)C)nc(N/N=C(/C)c3ccc(OC)c(OC)c3)c2C#N)cc1 | 84.5%
Cc1ccccc1CNc1ccc(N2CCOCC2)cc1 | 99.8%
NC(=O)c1cccc(-n2ccc3cc(NC(=O)Nc4cc(C(F)(F)F)cc(C(F)(F)F)c4)ccc32)n1 | 69.3%
COc1cc(/C=C/C(=O)c2ccc(Nc3ncnc4ccccc34)cc2)cc(OC)c1 | 86.3%

Structure (SMILES) | growth
CCCCCCNC(=O)Oc1ccc(/C(=C(/CC)Cc2ccccc2)c2ccc(OCCN(CC)CC)cc2)cc1 | 80.8%
CC(=O)c1c(-c2ccc(OC(F)(F)F)cc2)nc2ccccn12 | 90%
Cc1cn(-c2cc(C(=O)Nc3cccc(C#Cc4cccc5[nH]nc(N)c45)c3)cc(C(F)(F)F)c2)cn1 | 15.8%
CCCNC(=O)Oc1ccc(/C(=C(\C)c2ccccc2)c2ccc(OCCN3CCCCC3)cc2)cc1 | 70.5%
CC(C)Cc1ccc(C(C)C(=O)NCc2c[nH]c3ccc(Cl)cc23)cc1 (stereo not given) | 94.6%
O=C(CN1CCOCC1)Nc1ccc2ncnc(Nc3ccc(Oc4cccc(C(F)(F)F)c4)c(Cl)c3)c2c1 | 77.1%
O=C1Nc2cc(-c3ccncc3)ccc2/C1=C/c1ccc[nH]1 | 69.6%
CCCCCCc1nc2nc(Cl)c(Cl)nc2[nH]1 | 65.1%
CCN(CC)CCOC(COc1cc(C)cc(C)c1)COc1cc(C)cc(C)c1 | 39.6%
COc1cccc2cc(-c3cc4ccccc4[nH]3)/c(=N/C(=S)Nc3ccc(C)cc3)oc12 | 78.4%
Nc1c(C(=O)Nc2cccc3ccncc23)sc2nc3c(cc12)C(=O)CCC3 | 55.8%
CNC(=O)NCC1OC(n2cnc3c(NC(=O)Nc4ccccc4)ncnc32)C(O[Si](C)(C)C(C)(C)C)C1O[Si](C)(C)C(C)(C)C (stereo not given) | 60%
CCCCCCN(C)Cc1ccc(OCCOc2ccc(CN(C)CCCCCC)cc2)cc1 | -68.7% (active)
C=C1C(=O)O[C@H]2[C@H]1CC/C(COC(=O)/C=C/c1c[nH]c3ccccc13)=C\CC[C@@]1(C)O[C@@H]21 | -54% (active)
O=c1[nH]nc(-c2ccc(Cl)cc2)cc1Cc1cccc([N+](=O)[O-])c1 | 109%
Nc1c(Cl)cc([N+](=O)[O-])cc1Br | 110%
COc1cccc(CCC(=O)c2cc3c(N)c(C(=O)Nc4cccc(Cl)c4C)sc3nc2C)c1 | 44.5%
COc1cccc(NC(=O)c2cccc(-c3cc(=O)c4c(OC)c(OC)c(OC)cc4o3)c2)c1 | 73.4%
COc1ccc(Cn2nc(-c3ccccc3)c3c2CCc2cnoc2-3)cc1 | 84.8%
[2H]C1([2H])NC([2H])([2H])C([2H])([2H])N(c2ccc(Nc3ncc4cc(C(=O)N(C)C)n(C5CCCC5)c4n3)nc2)C1([2H])[2H] | 88.6%
